NPC1 prom act = activators of NPC1 promoter; actives 2.4% (n = 320,000); Potency, µM (highest dose often 9.22 µM), for the others: at the highest dose activation, usual class: activators; Huh7 NPC1 promoter luciferase reporter, 24 h; further: % of control where 0% means no effect; nearly all actives have a fitted effect of over 60% in size
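Stable NPC1-promoter luciferase Huh7 line; cpd (DMSO) 24 h, 37 °C, 5% CO2; Amplite luciferase reagent 10 min RT; luminescence readout. qHTS format.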
ELG1 DNA repair = inhibitors of ELG1-dependent DNA repair in HEK293T cells; HEK293T ELG1-luciferase reporter, luminescence, 16 h; DNA damage induced by 5-fluorouridine; Potency, µM (series often up to 46.1 µM), for the others: top-dose activity change, negative = inhibition, hits mostly inhibitors; actives 2.3% (n = 330,000); further: on the % scale 0 is the no-effect control and ±100 the full control effect; nearly all actives have a fitted effect of over 55% in size
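Reporter activity after DNA damage by 5-fluorouridine is monitored. Compound-treated cells incubate 16 hr at 37 °C, then ONE-Glo is added for 30 min before luminescence reading.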
FLuc counter = firefly luciferase modulation, counter-screen for miR-21 project; purified FLuc, Km substrates, luminescence inhibition; P08659; AID 588342; actives 6.9% (n = 360,000); Potency, µM (doses to about 57.5 µM), inactives show top-dose activity change, negative = inhibition, usual class: inhibitors;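 further: plate controls were vehicle for no effect and reference inhibitor for full effect; nearly all actives have a fitted effect of over 55% in size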
Target sequence (P08659 whole entry, looked up): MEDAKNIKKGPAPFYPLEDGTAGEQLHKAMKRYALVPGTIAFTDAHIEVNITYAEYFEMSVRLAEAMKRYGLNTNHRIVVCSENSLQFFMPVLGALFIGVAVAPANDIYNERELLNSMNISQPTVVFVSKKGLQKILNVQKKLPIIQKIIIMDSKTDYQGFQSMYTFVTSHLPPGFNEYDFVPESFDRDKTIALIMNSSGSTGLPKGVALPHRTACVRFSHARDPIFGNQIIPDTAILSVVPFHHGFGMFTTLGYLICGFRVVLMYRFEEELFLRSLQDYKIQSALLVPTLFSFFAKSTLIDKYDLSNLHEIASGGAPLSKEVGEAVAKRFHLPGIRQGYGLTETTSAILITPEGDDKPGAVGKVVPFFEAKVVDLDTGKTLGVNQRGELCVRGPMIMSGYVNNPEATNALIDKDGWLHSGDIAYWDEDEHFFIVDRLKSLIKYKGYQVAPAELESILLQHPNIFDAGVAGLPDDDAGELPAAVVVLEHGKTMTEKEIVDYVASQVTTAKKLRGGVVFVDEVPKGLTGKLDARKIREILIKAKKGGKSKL
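Biochemical qHTS of compounds, final roughly 60 µM downward over six points, against 10 nM purified firefly luciferase using Km concentrations of substrates (10 uM D-luciferin, 10 uM ATP) in Tris acetate pH 7.5 buffer; luminescence output.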
SMN2 splice enh = enhancers of SMN2 splice variant expression; HEK293 SMN2-luciferase splicing reporter, luminescence, 30-36 h; Potency, µM (top dose mostly 46.1 µM), without a hit: at the top dose activity change, positive = activation, usual class: activators; actives 2.8% (n = 210,000); AID 1458; further: % of control where 0% means no effect; nearly all actives have a fitted effect of over 55% in size
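HEK293 cells carry an SMN2 minigene-luciferase reporter in which exon 7 inclusion puts luciferase in frame. Cells were seeded at 2000 cells/well, attached for 10-12 hours, then exposed to compounds for 30-36 hours at 37C before ONE-Glo luminescence.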
Rab9 promoter act = Rab9 promoter activation; Huh7 Rab9 promoter-luciferase reporter, luminescence, 24 h; Potency, µM (titrated, usually from 9.22 µM), without a hit: top-dose activation, negative = inhibition, most hits filed as activators; actives 2.8% (n = 320,000); further: % of control where 0% means no effect; nearly all actives have a fitted effect of over 60% in size
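Rab9 promoter-driven luciferase in stably transfected Huh7 cells; 1500 cells/well rested 2 h, exposed to compound in DMSO for 24 h at 37 °C, 5% CO2. Luminescence read 10 min after adding luciferase reagent at ambient temperature.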
ELG1 genotox = genotoxicity induction in ELG1-luciferase HEK293T cells; HEK293T ELG1-luciferase reporter, luminescence, 16 h; Potency, µM (doses to about 46 µM), for inactives: at the highest dose activity change, positive = activation, hits mostly activators; actives 1.3% (n = 330,000); AID 504466; further: % of control where 0% means no effect; nearly all actives have a fitted effect of over 60% in size
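Cells (2,000/well) expressing the ELG1-luciferase fusion are dosed by pin tool and kept 16 hr at 37 °C, 5% CO2. Signal comes from ONE-Glo luciferase reagent after 30 min at room temperature.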
* = called active by the depositor; ? = inconclusive; · = not tested or not shown; [ ] = remark or other dose. An excerpt weighted towards active compounds, which were near 9.2% of everything screened. The call rests on the fitted dose curve; in most records, active means well fitted curve in the direction sought with a large enough effect; inconclusive means small, poorly fitted or top-dose-only effect, or another doubt; inactive means no such curve, though single readings can be large; an effect the other way counts as inactive or inconclusive. Potency means the concentration at half of the fitted maximal effect.

SMILES	NPC1 prom act	ELG1 DNA repair	FLuc counter	SMN2 splice enh	Rab9 promoter act	ELG1 genotox
CC(C)[C@H](NS(=O)(=O)c1ccccc1F)C(=O)NC1CCCCC1	·	5.2µM*	·	·	·	2%
COc1ccc(/C=N/NC(=O)c2ccccc2O)cc1CSc1ccccn1	1%	12%	19µM*	3%	-10%	3%
CCOC(=O)C1(Cc2cccc(F)c2)CCN(C(=O)COC)CC1	-5%	?	-1%	·	1%	-1%
CCOC(=O)c1c(C)nc2sc3c(=O)n(-c4ccc(C(C)=O)cc4)cnc3c2c1-c1ccc(Cl)cc1	1%	21µM*	2%	-7%	-6%	-3%
CCOC(=O)c1c(C)[nH]c(C(=O)CSc2nc3ccccc3o2)c1C	-5%	13%	9%	0.32µM*	-2%	5%
Cc1ccccc1OCc1nc2c3c(ncn2n1)-c1ccccc1CC31CCCC1	-6%	-10%	0%	-32%	0%	2%
COc1cc(C(=O)Nc2sc3c(c2C(N)=O)CCC(C)C3)cc(OC)c1OC (stereo not given)	·	·	-2%	0%	·	·
O=C(/C=C/c1ccccc1Cl)NCc1ccccc1	3%	?	?	16%	29%	14%
CN(C)c1ccc(-c2cncnc2NCc2ccccc2)cc1	·	·	·	-2%	·	·
COC(=O)Cc1[nH]n(-c2ccccc2)c(=O)c1C=Nc1ccc(C)cc1	0%	0%	9.5µM*	·	-3%	2%
Cc1ccc(OCC(=O)c2ccc3c(c2)CCCC3)cc1C	0.56µM*	?	9.5µM*	22%	1.1µM*	?
CC(C)(C)c1cc(NC(=O)CSc2nnc(N)s2)n(-c2ccccc2)n1	1%	-16%	4%	·	-1%	3%
CCCCc1ncc(CN2CCC(n3nccc3NC(=O)c3ccccc3Cl)CC2)[nH]1	0%	10µM*	1%	·	0%	-7%
COc1ccc(-c2csc(NC(=O)Cc3ccccc3F)n2)cc1OC	-13%	16µM*	?	·	-7%	-24%
O=C(N/N=C/c1ccc2nccnc2c1)c1ccccc1O	?	?	0.27µM*	·	?	3%
COc1ccc(-c2csc(NCc3ccco3)n2)cc1C	3.2µM*	?	?	32µM*	4µM*	?
Fc1ccccc1NC(=S)N1CCC(c2ccccc2)C1 (stereo not given)	?	?	?	79%	?	?
COCCNC(=O)Cn1ccc2cc(S(=O)(=O)N3CCCCC3)ccc21	-1%	-2%	1%	·	0%	-1%
Cc1ccccc1OCCCSc1nc2ccccc2[nH]1	0%	-10%	24µM*	·	3%	0%
CC(C)C[C@@H](CSc1ccc(Br)cc1)N1CCN(CC(C)C)CCC1=O	?	?	15µM*	·	20%	5%
CC(=O)O[C@H](C(=O)O[C@@H]1C[C@@H](CCC[C@H]2O[C@H](C(=O)OC(C)C)CC[C@@H]2C)O[C@@H](CC#N)C1)c1ccccc1	·	·	·	7%	·	·
O=Cc1ccc(-c2cc(Cl)ccc2Cl)[nH]1	-1%	-4%	-5%	-15%	-1%	-2%
c1ccc(N2OCC3Cn4c(nc5ccccc54)C32)cc1 (stereo not given)	8%	?	19µM*	·	5%	16%
c1ccc(CN2CCC(=NNc3nc4ccccc4[nH]3)CC2)cc1	-2%	1%	19µM*	5%	0%	2%
O=C(Nc1ccc(F)cc1)Nc1ccc(N2CCOCC2)c2nonc12	?	?	?	?	2.2µM*	?
SMILES	NPC1 prom act	ELG1 DNA repair	FLuc counter	SMN2 splice enh	Rab9 promoter act	ELG1 genotox
CCOc1ccc(C(=O)Nc2ccc3c(c2)OCO3)cc1OCC	17%	-1%	3%	28%	14%	14%
Cc1ccc(-c2c[n+](CC(=O)Nc3cc(=O)n(C)c(=O)n3C)c3n2CCC3)cc1	-1%	?	0%	8%	-2%	-2%
COc1cc2c(cc1OC)CN(c1nc(-c3cccnc3)nc3ccccc13)CC2	0%	9.2µM*	-16%	17%	4%	-17%
CC1CCN(c2nnc(N)s2)CC1	2.2µM*	?	4.3µM*	2.5µM*	1.3µM*	?
CCOc1ccc(NC(=O)CN(C)C(=O)CSCc2cccc(C)c2)cc1OCC	-5%	-17%	6%	·	1%	-2%
COCCn1c(=O)c(-c2ccccc2)nc2cnc(N3CCNCC3)nc21	·	·	·	-6%	·	·
COc1ccc(N2C(=O)c3ccccc3NC2c2ccc(OC)c(Cn3cc([N+](=O)[O-])cn3)c2)cc1 (stereo not given)	2.8µM*	?	-4%	·	?	6%
O=C(N=Nc1c(O)n(Cc2ccccc2)c2ccccc12)c1ccncc1	11%	18µM*	24µM*	·	8%	-6%
Cc1ccc2[nH]c(C(=O)N/N=C/c3ccccc3O)c(C)c2c1	-10%	2.3µM*	-19%	·	-34%	?
CNC(=O)/C(C#N)=C\c1cc(C)n(-c2ccc(N3CCOCC3)cc2)c1C	2%	?	-2%	·	4%	9%
S=C(N/N=C/c1ccccc1)N1CCOCC1	12%	?	24µM*	1%	-4%	2%
O=C(c1[nH]nc2c1CCc1ccccc1-2)N1CCN(Cc2ccc3c(c2)OCO3)CC1	-10%	9.2µM*	12%	·	-41%	-5%[9.26 µM]
COc1ccc(C(=O)/C=C/c2cccs2)c(OC(=O)c2cccc([N+](=O)[O-])c2)c1	27%	?	4.8µM*	?	?	8%
Cc1cc(SCC(=O)N/N=C/c2ccc(O)c(O)c2O)c(C)cc1Br	-11%	3%	-18%	3%	-28%	10%
CN(C)S(=O)(=O)c1cccc(NC(=S)Nc2cccc3cnccc23)c1	-5%	21µM*	?	·	-14%	-14%
CCc1ccccc1NC(=O)c1cnc2scc(C)n2c1=O	21%	?	?	?	29%	15%
O=C1/C(=C/c2cccc([N+](=O)[O-])c2)Oc2cc(O)ccc21	13%	?	?	·	3%	0%
O=C(/C=C/Nc1ccccc1Oc1ccccc1)c1ccco1	2%	-2%	-26%	-1%	-4%	0%
O=C(Nc1ccc2nc3n(c(=O)c2c1)CCCCC3)c1cccc(C(F)(F)F)c1	·	·	-15%	2%	·	·
Cn1nnnc1SCc1ccc(C(=O)Nc2ccc(Br)cc2)cc1	?	?	6µM*	-2%	?	?
COc1ccc(C=O)cc1Cn1c(C)cc(C)c(C#N)c1=O	0%	9%	-3%	-17%	-6%	5%
CC(=O)c1cccc(NC(=O)Cn2cnc(S(=O)(=O)N3CCCC3)c2)c1	-1%	?	4%	·	3%	0%

Screens: PubChem, National Center for Advancing Translational Sciences (NCATS)
